In PubChem BioAssay AID504890 (The Scripps Research Institute Molecular Screening Center, 2011):
Active and inactive are the calls of the source.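 The calls were made as follows: active = EC50 at or below 10 µM; inactive = EC50 above 10 µM.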

Test: polarization artefacts in absence of PKA proteins – biochemical, fluorescence polarization, 1536-well HTS, artefact control for PKA-R2B complex activator project, dose response (AID 504890)
Details: Cy5-IP20 FP artifact counterscreen, no PKA-R2B complex

Compound	EC50
CN(C)c1ccc(N=Nc2ccc(S(=O)(=O)O)cc2)c2ccccc12	> 114 µM (inactive)
CCCC(=O)Nc1ncnc2c1ncn2[C@@H]1O[C@@H]2COP(=O)(O)O[C@H]2[C@H]1OC(=O)CCC	> 114 µM (inactive)
CCCC(=O)Nc1ncnc2c1ncn2[C@@H]1O[C@@H]2OP(=O)(O)OC[C@H]2[C@H]1OC(=O)CCC	> 114 µM (inactive)
O=S(=O)(O)c1cccc2c(N=Nc3ccc(O)c4ncccc34)cccc12	> 114 µM (inactive)
O=C(O)c1sccc1SCc1ccc(Cl)cc1Cl	> 114 µM (inactive)
Nc1ncnc2c1nc(Br)n2[C@@H]1O[C@@H]2COP(=O)(O)O[C@H]2[C@H]1O	> 114 µM (inactive)
CCOP1(=O)OCC2OC(n3cnc4c(N)ncnc43)C(O)C2O1 (centres undefined)	> 114 µM (inactive)
Nc1ncnc2c1nc(Sc1ccc(Cl)cc1)n2[C@@H]1O[C@@H]2COP(=O)(O)O[C@H]2[C@H]1O	> 114 µM (inactive)
Nc1nc2c(nc(Br)n2[C@@H]2O[C@@H]3COP(=O)(O)O[C@H]3[C@H]2O)c(=O)[nH]1	> 114 µM (inactive)
